The source made the active and inactive calls. Unless noted, how the calls were made is not given here.
Key:
[1] = anti-His antibody binders, primary screen, artefact control for SMM control protein annotation, biochemical, small-molecule microarray, 635 nm fluorescence (AID 1128); details: anti-His Alexa647 antibody binding, higher = more signal;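 further: score merges feature fluorescence with signal-to-noise for each printed compound spot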
[2] = tested on: Human papillomavirus type 1a E7 protein (residues 1-88); assay: HPV1a E7 small-molecule binders, primary screen, biochemical, small-molecule microarray, residues 1-88, 635 nm (AID 1129); details: small-molecule microarray binding, fluorescence 635 nm; higher = more signal
[3] = biological target: Focal adhesion kinase 1 (Homo sapiens) (UniProt Q05397); assay: small-molecule microarray binders of FAK, primary screen, biochemical, 635/667 nm fluorescence, BSA, DTT (AID 1130); details: PTK2 binding, 635 nm fluorescence, higher = more signal;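 further: composite of spot emission at 667 nm and signal to noise over triplicate slides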
Chain of Focal adhesion kinase 1 (Homo sapiens) (Q05397 whole entry, looked up): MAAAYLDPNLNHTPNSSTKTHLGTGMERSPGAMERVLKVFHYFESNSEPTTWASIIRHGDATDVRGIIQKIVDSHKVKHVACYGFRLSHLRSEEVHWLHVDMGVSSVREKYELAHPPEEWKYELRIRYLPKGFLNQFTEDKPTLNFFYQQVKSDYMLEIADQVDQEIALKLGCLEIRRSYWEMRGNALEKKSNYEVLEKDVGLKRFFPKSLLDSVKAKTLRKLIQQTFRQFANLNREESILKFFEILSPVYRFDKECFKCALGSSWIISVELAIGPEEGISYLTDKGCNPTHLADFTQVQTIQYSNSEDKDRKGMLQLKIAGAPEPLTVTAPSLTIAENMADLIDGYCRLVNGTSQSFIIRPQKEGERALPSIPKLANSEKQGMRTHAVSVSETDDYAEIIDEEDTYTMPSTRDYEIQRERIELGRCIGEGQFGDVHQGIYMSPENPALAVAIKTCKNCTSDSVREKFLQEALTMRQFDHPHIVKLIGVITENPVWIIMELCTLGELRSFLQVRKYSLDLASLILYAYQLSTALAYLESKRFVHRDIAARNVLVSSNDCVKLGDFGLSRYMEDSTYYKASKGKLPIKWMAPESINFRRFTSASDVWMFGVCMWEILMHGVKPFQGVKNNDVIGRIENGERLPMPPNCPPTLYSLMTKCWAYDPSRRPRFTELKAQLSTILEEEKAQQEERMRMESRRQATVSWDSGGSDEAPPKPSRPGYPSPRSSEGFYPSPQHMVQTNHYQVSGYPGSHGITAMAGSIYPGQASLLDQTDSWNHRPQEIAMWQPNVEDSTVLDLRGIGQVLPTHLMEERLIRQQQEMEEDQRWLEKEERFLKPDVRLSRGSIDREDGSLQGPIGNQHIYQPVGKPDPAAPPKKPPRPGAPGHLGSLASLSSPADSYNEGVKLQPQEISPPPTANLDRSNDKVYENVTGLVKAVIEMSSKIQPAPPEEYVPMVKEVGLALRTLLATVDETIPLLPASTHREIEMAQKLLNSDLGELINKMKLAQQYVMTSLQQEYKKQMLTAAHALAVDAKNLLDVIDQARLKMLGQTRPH

[4] = tested on: Fibrinogen (Alexa647-labelled); assay: fibrinogen binders on compound microarrays, profiling panel, artefact control for SMM control-protein annotation, biochemical, small-molecule microarray, 635/667 nm fluorescence (AID 1131); details: fibrinogen-A647 binding fluorescence, higher = more signal;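 further: z-score merges 667 nm fluorescence with per-spot signal-to-noise over triplicate slides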
[5] = biological target: Follistatin (Homo sapiens) (UniProt P19883); assay: follistatin binders on small-molecule microarrays, primary screen, biochemical, small-molecule microarray, 635/667 nm fluorescence (AID 1132); details: FST binding, 635 nm fluorescence, higher = more signal
Chain of Follistatin (Homo sapiens) (P19883 whole entry, looked up): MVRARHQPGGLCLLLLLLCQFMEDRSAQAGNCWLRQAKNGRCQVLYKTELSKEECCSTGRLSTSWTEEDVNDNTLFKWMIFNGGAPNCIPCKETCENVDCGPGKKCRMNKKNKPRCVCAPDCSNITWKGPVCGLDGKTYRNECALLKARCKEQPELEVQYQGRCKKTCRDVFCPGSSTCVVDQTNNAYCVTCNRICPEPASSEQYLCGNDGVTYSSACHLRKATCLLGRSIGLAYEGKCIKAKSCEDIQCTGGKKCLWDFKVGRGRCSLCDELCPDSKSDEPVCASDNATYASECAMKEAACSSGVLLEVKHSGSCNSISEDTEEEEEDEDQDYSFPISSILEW

[6] = biological target: Fibroblast growth factor 2 (Homo sapiens) (UniProt P09038); assay: FGF2 binders on small-molecule microarrays, primary screen, biochemical, small-molecule microarray, 635/667 nm fluorescence (AID 1133); details: small-molecule microarray binding, FGF2, fluorescence 635/667; higher = more signal
Chain of Fibroblast growth factor 2 (Homo sapiens) (P09038 whole entry, looked up): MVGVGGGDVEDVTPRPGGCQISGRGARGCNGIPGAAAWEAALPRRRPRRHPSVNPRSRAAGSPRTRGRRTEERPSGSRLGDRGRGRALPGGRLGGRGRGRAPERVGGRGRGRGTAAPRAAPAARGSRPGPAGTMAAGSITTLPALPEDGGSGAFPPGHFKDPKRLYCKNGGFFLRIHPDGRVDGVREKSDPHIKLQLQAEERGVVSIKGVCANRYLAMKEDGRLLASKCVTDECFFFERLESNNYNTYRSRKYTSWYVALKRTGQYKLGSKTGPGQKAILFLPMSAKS

[7] = mitochondrial membrane potential change in A549 cells, profiling panel, cell-based, JC-1 fluorescence, basal, 24 h, 100 nL (AID 1138); details: higher = more signal;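 further: A549 lung adenocarcinoma cells under basal conditions with no added stimulus; test concentration not given here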
Lefty1 = Lefty1 binders on small-molecule microarrays, primary screen, biochemical, small-molecule microarray, 635/667 nm fluorescence (AID 1139); details: small-molecule microarray binding, fluorescence 635/667; higher = more signal
[8] = tested on: wheat germ agglutinin (Triticum aestivum), Alexa647-labelled; assay: wheat germ agglutinin binders on compound microarrays, profiling panel, artefact control for SMM control-protein annotation, biochemical, small-molecule microarray, 635/667 nm fluorescence (AID 1140); details: WGA-A647 binding, 635 nm fluorescence, higher = more signal;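 further: score merges 667 nm feature emission with signal to noise over triplicate slides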
[9] = biological target: Luciferin 4-monooxygenase (Photinus pyralis) (UniProt P08659); assay: firefly luciferase enzyme inhibitors, primary screen, biochemical, luminescence, purified enzyme, 2006 set (AID 1141); details: SteadyGlo luminescence, 30 min, higher = more signal, called active from +8 up or from −8 down;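 further: cell-free assay with purified firefly luciferase at 100 ng per well in PBS; test concentration not given here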
Chain of Luciferin 4-monooxygenase (Photinus pyralis) (P08659 whole entry, looked up): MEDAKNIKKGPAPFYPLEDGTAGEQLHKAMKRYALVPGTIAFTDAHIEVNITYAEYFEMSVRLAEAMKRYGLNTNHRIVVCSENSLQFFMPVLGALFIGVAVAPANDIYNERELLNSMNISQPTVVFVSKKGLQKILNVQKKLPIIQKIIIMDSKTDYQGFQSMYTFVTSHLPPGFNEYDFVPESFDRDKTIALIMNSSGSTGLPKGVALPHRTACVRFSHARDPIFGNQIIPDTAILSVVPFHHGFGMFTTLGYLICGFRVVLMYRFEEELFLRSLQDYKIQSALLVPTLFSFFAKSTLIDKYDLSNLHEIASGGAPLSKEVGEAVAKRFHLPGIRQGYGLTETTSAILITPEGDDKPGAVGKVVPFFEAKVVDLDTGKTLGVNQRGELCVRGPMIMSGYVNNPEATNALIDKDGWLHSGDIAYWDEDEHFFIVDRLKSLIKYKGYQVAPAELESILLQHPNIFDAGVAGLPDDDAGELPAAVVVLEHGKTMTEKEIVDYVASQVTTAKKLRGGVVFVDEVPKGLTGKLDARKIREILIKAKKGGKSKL

[10] = tested on: Wnt5a (protein binding on small-molecule microarray); assay: Wnt5a binders on small-molecule microarray, primary screen, biophysical, 635/667 nm fluorescence (AID 1142); details: 635 nm fluorescence, higher = more signal;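 further: fluorescence read at 667 nm with signal to noise per printed feature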
[11] = cell viability in Huh7 cells, primary screen, cytotoxicity control for HCV replication inhibitor project, CellTiter-Glo luminescence, basal, 48 h (AID 1143); details: Huh7 HCV replicon, higher = more signal, called active from +8 up or from −8 down;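 further: Huh7 hepatoma cells carrying a hepatitis C replication reporter with no stimulus; test concentration not given here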
[12] = P. aeruginosa biofilm formation inhibitors, primary screen, PAO1 strain, BacTiter-Glo luminescence, LB-PBS (AID 1144); details: 12 h, higher = more signal
[13] = CREB reporter modulators without forskolin, primary screen, cell-based, PC12, CRE-LacZ reporter, unstimulated (AID 1145); details: no forskolin, luminescence, 4.5 h, higher = more signal, called active from +8 up or from −8 down
[14] = CREB reporter modulators under forskolin, primary screen, cell-based, PC12, CRE-LacZ reporter, forskolin-stimulated (AID 1146); details: luminescence, 4.5 h, higher = more signal, called active from +8 up or from −8 down;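 further: PC12 cells with 6xCRE LacZ reporter stimulated by forskolin 10 µM; beta-galactosidase reporter signal reflecting CREB driven transcription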
[15] = biological target: Streptavidin (Streptomyces avidinii) (UniProt P22629); assay: streptavidin binders on small-molecule microarray, primary screen, artefact control for SMM compound annotation, biophysical, 635/667 nm fluorescence (AID 1147); details: streptavidin binding, higher = more signal;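 further: signal reflects streptavidin binding to arrayed compounds as a control protein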
Chain of Streptavidin (Streptomyces avidinii) (P22629 whole entry, looked up): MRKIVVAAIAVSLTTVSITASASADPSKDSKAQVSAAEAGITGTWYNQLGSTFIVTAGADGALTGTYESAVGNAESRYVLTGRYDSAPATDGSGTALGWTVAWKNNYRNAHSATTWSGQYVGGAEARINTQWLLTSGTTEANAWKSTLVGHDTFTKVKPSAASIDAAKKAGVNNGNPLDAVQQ

[16] = small-molecule binders of probe aInhba, primary screen, biochemical, small-molecule microarray, 635/667 nm fluorescence (AID 1148); details: higher = more signal;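 further: score merges 667nm spot fluorescence with signal-to-noise for antibody binding to printed compounds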
Torsin-1A (Homo sapiens) [17] = biological target: Torsin-1A (Homo sapiens) (UniProt O14656); assay: torsin A binders from cell lysate, primary screen, small-molecule microarray, wild-type, 635/667 nm (AID 1149); details: COS7 hTOR1A-WT lysate, 635 nm fluorescence, higher = more signal
Chain of Torsin-1A (Homo sapiens) (O14656 whole entry, looked up): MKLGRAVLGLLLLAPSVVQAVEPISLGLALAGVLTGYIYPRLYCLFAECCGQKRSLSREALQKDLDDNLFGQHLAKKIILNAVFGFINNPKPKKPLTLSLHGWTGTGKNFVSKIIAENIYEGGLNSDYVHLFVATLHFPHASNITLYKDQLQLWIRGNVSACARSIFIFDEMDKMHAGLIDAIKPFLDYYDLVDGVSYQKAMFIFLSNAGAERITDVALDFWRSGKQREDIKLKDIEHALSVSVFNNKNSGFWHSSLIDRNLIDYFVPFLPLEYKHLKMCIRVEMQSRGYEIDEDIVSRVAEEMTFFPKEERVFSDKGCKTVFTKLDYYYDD

Torsin-1A (Homo sapiens) [18] = biological target: Torsin-1A (Homo sapiens) (UniProt O14656); assay: small-molecule binders of mutant TOR1A in lysate, primary screen, cell lysate, small-molecule microarray, COS7 lysate, 635/667 nm fluorescence (AID 1150); details: COS7 hTOR1A mutant lysate, 635 nm fluorescence, higher = more signal;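 further: score pools 667 nm emission and signal to noise measuring lysate protein binding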
[19] = tested on: Sonic hedgehog protein (Shh); assay: small-molecule binders of Shh protein, primary screen, biochemical, small-molecule microarray, 635/667 nm fluorescence (AID 1151); details: small-molecule microarray binding, 635 nm fluorescence; higher = more signal;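 further: Shh protein binding to compounds spotted on small-molecule microarray slides; score combines spot fluorescence intensity with signal-to-noise across triplicate slides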

| SMILES | composite z-score [1] | composite z-score [2] | composite z-score [3] | composite z-score [4] | composite z-score [5] | composite z-score [6] | z-score [7] | composite z-score (Lefty1) | composite z-score [8] | z-score [9] | composite z-score [10] | z-score [11] | z-score [12] | z-score [13] | z-score [14] | composite z-score [15] | composite z-score [16] | composite z-score (Torsin-1A (Homo sapiens) [17]) | composite z-score (Torsin-1A (Homo sapiens) [18]) | composite z-score [19] |
| --- | --- | --- | --- | --- | --- | --- | --- | --- | --- | --- | --- | --- | --- | --- | --- | --- | --- | --- | --- | --- |
| COc1ccc(C#Cc2ccc3c(c2)[C@]2(C(=O)N3)[C@H](C(=O)Nc3nc4ccccc4s3)[C@H]3C(=O)O[C@H](c4ccccc4)[C@H](c4ccccc4)N3[C@@H]2c2ccc(OCCO)cc2)cc1 | 1.11 | 0.98 | 0.266 | 0.731 | 1.38 | 0.83 | -2.33 | 0.949 | 1.29 | -3.53 (inactive) | 0.505 | -0.974 (inactive) | -0.953 (inactive) | -1.43 (inactive) | -0.545 (inactive) | 1.57 | 0.153 | 0.504 | 0.887 | 1.06 |
| CC(=O)c1ccc(C(O)C2C=CC3C(=O)NC(=O)C3N2Nc2ccc(Cl)cc2Cl)cc1 (stereo not given) | 1.48 | -0.106 | -0.363 | -0.131 | 0.504 | -0.115 | -0.76 | -0.0596 | 0.564 | 0.284 (inactive) | 0 | 0.102 (inactive) | -0.806 (inactive) | 0.626 (inactive) | 0.412 (inactive) | 0.147 | 0.0565 | 0.027 | 0.0127 | -0.257 |
| CCOC(=O)C[C@H]1[C@H](OC(=O)c2ccc(C(=O)c3ccccc3)cc2)[C@@H](NC(=O)c2ccc3ccccc3c2)c2cc(OCCCO)ccc2N1C(=O)c1ccc2ccccc2n1 | 0.565 | 0.578 | 0.44 | 0.892 | 0.331 | 0.851 | 2.1 | 0.704 | 0.0601 | -0.818 (inactive) | 0.289 | 0.311 (inactive) | -0.0217 (inactive) | -0.244 (inactive) | -0.643 (inactive) | 0.129 | -0.0774 | 0.182 | 0.819 | 0.94 |
| CCOC(=O)C1=C(C(=O)OCC)N(S(=O)(=O)CC[Si](C)(C)C)[C@H](c2ccccc2)CC1 | 0.171 | 1.17 | -0.069 | 0.837 | 0.761 | -0.0502 | 2.54 | 0.566 | 1.1 | 1.01 (inactive) | 0.263 | -4.45 (inactive) | 0.338 (inactive) | 0.229 (inactive) | 0.207 (inactive) | 0.955 | 0.131 | 0.454 | 0.476 | -0.424 |
| C=C(COC)C(=O)CC[C@@H](OC(=O)c1cccnc1)c1cccc(OCCO)c1 | -0.007 | 0.23 | -0.437 | -1.48 | 1.29 | 0.773 | 0.525 | 1.19 | 0.981 | -2.86 (inactive) | 0.0666 | -0.864 (inactive) | -0.652 (inactive) | 8.15 (active) | 5.43 (inactive) | -0.296 | -0.127 | 0.653 | 0.778 | 1.37 |
| O=C1C2C=CC(C(O)C(c3ccccc3)c3ccccc3)N(Nc3ccccc3)C2C(=O)N1c1ccccc1 (stereo not given) | 0.59 | 1.28 | 0.175 | 1.03 | 1.29 | 0.472 | 0.0105 | 0.707 | 0.882 | -1.05 (inactive) | 0.422 | -0.374 (inactive) | -1.06 (inactive) | 0.629 (inactive) | -0.222 (inactive) | 0.828 | 0.271 | 0.616 | 0.984 | 0.734 |
| [N-]=[N+]=Nc1ccccc1[C@@H]1OC(c2ccc(OCCCO)cc2)=N[C@]1(Cc1ccccc1)C(N)=O | 1.91 | 0.445 | 0.474 | 0.899 | 0.207 | -0.425 | 1.86 | -0.188 | 0.619 | -8.14 (active) | -0.0757 | -2 (inactive) | -0.0461 (inactive) | 0.195 (inactive) | -1.49 (inactive) | 0.533 | 0.451 | 0.245 | 0.305 | -0.0762 |
| [N-]=[N+]=NCc1ccccc1[C@@H]1OC(c2ccc(OCCCO)cc2)=N[C@]1(Cc1ccccc1)C(=O)NCc1ccccc1 | 0.491 | 1.18 | 1.11 | 0.734 | 0.846 | -0.0705 | 0.012 | -0.0948 | 1.03 | 0.294 (inactive) | 0.609 | -2.86 (inactive) | -0.338 (inactive) | -0.585 (inactive) | 0.0071 (inactive) | 1.24 | -0.0267 | 0.823 | 1.1 | -0.471 |
| CCOC(=O)C1=CCC(c2cc3ccccc3[nH]2)N(S(=O)(=O)c2ccccc2[N+](=O)[O-])C1 (stereo not given) | 0.584 | 1.2 | 0.501 | 0.0547 | 0.574 | -0.103 | 1.05 | 0.306 | 0.896 | -0.0781 (inactive) | 0.379 | -5.05 (inactive) | -0.295 (inactive) | -0.172 (inactive) | -0.0943 (inactive) | -0.141 | -0.101 | 0.0459 | 0.609 | -0.312 |
| NC(=O)N1C(=O)C2C(C1=O)C1C=C(CCCO)C2C(c2ccc(CN3CCCC3)cc2)N1Cc1cccc(OC(F)(F)F)c1 (stereo not given) | 0.22 | 0.429 | 0.102 | 0.33 | 1.05 | 0.532 | 1.39 | 1.38 | 0.0168 | -0.84 (inactive) | 0.232 | -0.596 (inactive) | 0.963 (inactive) | 0.494 (inactive) | -0.679 (inactive) | -0.157 | -0.0736 | 0.094 | 0.462 | 1.86 |

— PubChem BioAssay
